# Assay results from PubChem BioAssay (EPA / NIEHS).
# Records with an inconclusive call do not appear. Activity calls are given as the source filed them. The calls were made as follows: active = hit-call score of the fitted dose curve at least 0.9, where 1 is the maximum; inconclusive = response in the unintended direction; inactive = score below 0.9.
# Experiment: Tanguay_ZF_120hpf_SNOU_legacy: (Legacy) Oregon State University Tanguay Lab 120 Hour Post-fertilization zebrafish Assay for Snout Malformation (AID 2283637)
# Outline: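 Dechorionated zebrafish, individually housed from 6 hpf in covered, sealed wells at 28C with 0.64% DMSO vehicle, were examined at 120 hpf for snout malformation. Responses were binary and analysed positive-direction relative to DMSO.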
Compound,outcome,AC50
C[N+]1(C)CCCCC1,inactive,–
O=[N+]([O-])c1cc(C(F)(F)F)c(Cl)c([N+](=O)[O-])c1Nc1ncc(C(F)(F)F)cc1Cl,inactive,–
CCCOCC(=Nc1ccc(Cl)cc1C(F)(F)F)n1ccnc1,inactive,–
CCOP(=O)(SC(C)CC)N1CCSC1=O (stereo not given),inactive,–
CC(COc1ccc(Oc2ccccc2)cc1)Oc1ccccn1 (stereo not given),inactive,–
CN(C)[C@@H]1C(=O)C(C(N)=O)=C(O)[C@@]2(O)C(=O)C3=C(O)c4c(O)cccc4[C@@](C)(O)[C@H]3[C@H](O)[C@@H]12,inactive,–
COc1cccc(C(=O)NN(C(=O)c2cc(C)cc(C)c2)C(C)(C)C)c1C,inactive,–
CCC(=NOC/C=C/Cl)C1=C(O)CC(C2CCOCC2)CC1=O (stereo not given),inactive,–
CCOP(=S)(OCC)OC(Cl)C(Cl)(Cl)Cl (stereo not given),inactive,–
CC1=NNC(=O)N(/N=C/c2cccnc2)C1,inactive,–
Cc1ccn2nc(S(=O)(=O)Nc3c(F)cccc3F)nc2n1,inactive,–
Nc1c(Cl)cc([N+](=O)[O-])cc1Cl,–,31.1 µM (active)
CCCSP(=O)(OCC)Oc1ccc(Br)cc1Cl (stereo not given),inactive,–
CCOP(=O)(OCC)Oc1cc(C)nc(C(C)C)n1,inactive,–
COc1ccc(C(=CC(=O)N2CCOCC2)c2ccc(Cl)cc2)cc1OC,–,35.4 µM (active)
CNC(=O)ON=C(C)SC,inactive,–
CCCSP(=O)(OCC)SCCC,inactive,–
COP(=O)(OC)OC(Br)C(Cl)(Cl)Br (stereo not given),inactive,–
CCc1cnc(C2=NC(C)(C(C)C)C(=O)N2)c(C(=O)O)c1 (stereo not given),inactive,–
Cc1nn(-c2cc(NS(C)(=O)=O)c(Cl)cc2Cl)c(=O)n1C(F)F,inactive,–
